Measured values published in PubChem BioAssay AID1851 (National Center for Advancing Translational Sciences (NCATS), 2009).
Several values for one entry are separate records, joined by “and”; a condition that tells them apart may be missing. Equal values may be shown once. Hit rate of the full screen: of about 16,000 compounds, about 5,800 (36%) were called active. Not shown: some 23% with an inconclusive outcome. Calls follow the shape of the dose curve; as a rule, active = well fitted curve in the direction sought with a large enough effect; inconclusive = small, poorly fitted or top-dose-only effect, or effect the other way; inactive = no such curve, though single readings can be large or run the other way. The list shows a part of the results. A structure can be active in one record and inactive in another.

The compounds below were run against Cytochrome P450 2C19 (Homo sapiens) (UniProt P33261) (assay: Cytochrome panel assay with activity outcomes). Settings: recombinant CYP, pro-luciferin dealkylation, luminescence, p450-cyp2c19; series mostly up to 57.1 µM; activity, negative = inhibition: at the top concentration.
Sequence of Cytochrome P450 2C19 (Homo sapiens) (P33261 whole entry, looked up): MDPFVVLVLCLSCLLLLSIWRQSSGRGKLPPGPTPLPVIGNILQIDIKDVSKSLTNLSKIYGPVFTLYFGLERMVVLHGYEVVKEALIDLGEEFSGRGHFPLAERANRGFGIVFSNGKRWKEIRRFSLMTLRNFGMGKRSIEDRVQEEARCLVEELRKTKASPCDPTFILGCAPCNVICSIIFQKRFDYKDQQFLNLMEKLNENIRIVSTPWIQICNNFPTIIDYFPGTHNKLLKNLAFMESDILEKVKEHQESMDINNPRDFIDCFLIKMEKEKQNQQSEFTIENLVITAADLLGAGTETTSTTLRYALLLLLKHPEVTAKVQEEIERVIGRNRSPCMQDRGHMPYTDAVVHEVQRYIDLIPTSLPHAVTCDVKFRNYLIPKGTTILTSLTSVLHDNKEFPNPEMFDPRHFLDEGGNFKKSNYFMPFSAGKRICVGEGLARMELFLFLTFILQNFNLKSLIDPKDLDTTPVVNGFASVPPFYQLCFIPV
% is scaled to controls: 0 for no effect and ±100 for the full control effect.

| Structure (SMILES) | AC50 | activity, negative = inhibition |
| --- | --- | --- |
| O=S(=O)(NCCO)c1cc[c]([Sb](=[O])([OH])[OH])cc1 | – | 14.4% [at 11.4 µM] (inactive) |
| O=C(Oc1ccccc1)N1CCC2(CCCN(Cc3nccs3)C2)CC1 | – | 22.6% (inactive) |
| C[C@@H]1O[C@@H](O[C@H]2C[C@@H](O)[C@@]3(CO)[C@H]4[C@H](O)C[C@]5(C)[C@@H](C6=CC(=O)OC6)CC[C@]5(O)[C@H]4CC[C@@]3(O)C2)[C@@H](O)[C@H](O)[C@H]1O | – | 30.3% [at 11.4 µM] (inactive) |
| O=C(C[n+]1ccc2ccccc2c1)c1ccc2ccc3ccccc3c2c1 | – | 1.57% [at 11.4 µM] (inactive) |
| NCC1(CC(=O)O)CCCCC1 | inactive | – |
| COc1cc2c(cc1OC)[C@@]13CCN4CC5=CCO[C@H](CC(=O)O)[C@@H]([C@H]1N2)[C@H]5C[C@H]43 | – | -11.9% [at 11.4 µM] (inactive) |
| c1ccc(N2CC[C@@]3(CCCNC3)C2)nc1 | – | 10.5% (inactive) |
| O=[N+]([O-])c1cc(-c2ccc([As](=O)(O)O)cc2)ccc1[As](=O)(O)O | – | 22.9% [at 11.4 µM] (inactive) |
| C[N+]1(C)CCN(c2ccccc2)CC1 | – | 32% (inactive) |
| COc1ccc2[nH]cc(CCN)c2c1 | inactive | – |
| O=P(O)(O)c1ccccc1 (tested in a mixture with another compound) | – | 41.3% [at 11.4 µM] (inactive) |
| O=C1CCCN1CC#CCN1CCCC1 | inactive and 158 nM (active) | – |
| COc1cc2c(cc1O)C[C@@H]1c3c(cc(O)c(OC)c3-2)CCN1C | – | 12.7% [at 11.4 µM] (inactive) |
| N[C@@H](Cn1ccc(=O)n(Cc2ccc(C(=O)O)cc2)c1=O)C(=O)O | – | -42.7% (inactive) |
| Nc1nnnn1CCO | – | 28.1% [at 11.4 µM] (inactive) |
| Cc1ccc2c(c1)C1CN(C)CCC1N2C(=O)Nc1cccc(Cl)c1 (configuration not stated) | 25.1 µM (active) | – |
| CS(=O)(=O)Nc1ccc(Cc2noc(-c3ccc4[nH]cc(CCN)c4c3)n2)cc1 | 15.8 µM (active) | – |
| O=C(Nc1cccc(F)c1)N1CC2(CCNCC2)C1 | – | -10.4% (inactive) |
| CC(C)[C@@H]1CN[C@H](C(=O)O)[C@@H]1CC(=O)O | – | -4.7% (inactive) |
| O=C(O)/C=C\c1ccc[c]([Sb](=[O])([OH])[OH])c1 | – | -11.2% [at 11.4 µM] (inactive) |
| COc1ccc2c(c1)CN([C@H](C)[C@@H]1CC[C@@H]3[C@H]4CC[C@H]5C[C@@H](O)CC[C@@]5(C)[C@H]4CC[C@]31C)CO2 | 1 µM (active) | – |
| C[As+](C)(c1ccc(Br)c([N+](=O)[O-])c1)c1ccc(Br)c([N+](=O)[O-])c1.O=[N+]([O-])O | – | 27.9% [at 11.4 µM] (inactive) |
| COC(=O)[C@@H]1[C@@H]2C[C@H]3c4[nH]c5cc(OC)ccc5c4CCN3C[C@@H]2C[C@H](OC(=O)/C=C\c2cc(OC)c(OC)c(OC)c2)[C@H]1OC | – | 9.48% [at 25.6 µM] (inactive) |
| Cc1nnc2ccc(-c3cccc(C(F)(F)F)c3)nn12 | – | 36.3% (inactive) |
| N[C@@H](Cn1oc(=O)[nH]c1=O)C(=O)O | inactive | – |
| c1cnc(N2CC[C@@]3(CCCNC3)C2)nc1 | – | -7.58% (inactive) |
| CC(=O)NBr | inactive | – |
